Assay outcomes: PubChem, National Center for Advancing Translational Sciences (NCATS)
HP1b chromo inh: blocks HP1-beta chromodomain binding to methylated histone tails; P83916; AlphaScreen HP1-beta / biotin-H3K9me3 peptide binding; Potency, µM (highest dose often 114 µM), without a hit: top-dose activity change, negative = inhibition, usual class: inhibitors; 390,000 compounds, 0.56% hits; also: nearly all actives have a fitted effect of over 70% in size
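Compound inhibition of the preformed complex between 50 nM HP1-beta and 50 nM biotinylated H3K9me3 peptide was read by AlphaScreen. Buffer was PBS pH 7.4 with 0.01% Tween-20. Incubations ran 30 min at room temperature, with 10 ug/mL donor/acceptor beads.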
L3MBTL1 block: inhibitors of human L3MBTL1. Q9Y468. AlphaScreen L3MBTL1–H3K9me1 peptide binding. Potency, µM (series often up to 57.1 µM), for inactives: at the top dose activity, negative = inhibition, most hits filed as inhibitors. 230,000 compounds, 0.66% hits. AID 485360; also: % is scaled to controls: 0 for no effect and ±100 for the full control effect; nearly all actives have a fitted effect of over 60% in size
Target sequence (Q9Y468 whole entry, looked up): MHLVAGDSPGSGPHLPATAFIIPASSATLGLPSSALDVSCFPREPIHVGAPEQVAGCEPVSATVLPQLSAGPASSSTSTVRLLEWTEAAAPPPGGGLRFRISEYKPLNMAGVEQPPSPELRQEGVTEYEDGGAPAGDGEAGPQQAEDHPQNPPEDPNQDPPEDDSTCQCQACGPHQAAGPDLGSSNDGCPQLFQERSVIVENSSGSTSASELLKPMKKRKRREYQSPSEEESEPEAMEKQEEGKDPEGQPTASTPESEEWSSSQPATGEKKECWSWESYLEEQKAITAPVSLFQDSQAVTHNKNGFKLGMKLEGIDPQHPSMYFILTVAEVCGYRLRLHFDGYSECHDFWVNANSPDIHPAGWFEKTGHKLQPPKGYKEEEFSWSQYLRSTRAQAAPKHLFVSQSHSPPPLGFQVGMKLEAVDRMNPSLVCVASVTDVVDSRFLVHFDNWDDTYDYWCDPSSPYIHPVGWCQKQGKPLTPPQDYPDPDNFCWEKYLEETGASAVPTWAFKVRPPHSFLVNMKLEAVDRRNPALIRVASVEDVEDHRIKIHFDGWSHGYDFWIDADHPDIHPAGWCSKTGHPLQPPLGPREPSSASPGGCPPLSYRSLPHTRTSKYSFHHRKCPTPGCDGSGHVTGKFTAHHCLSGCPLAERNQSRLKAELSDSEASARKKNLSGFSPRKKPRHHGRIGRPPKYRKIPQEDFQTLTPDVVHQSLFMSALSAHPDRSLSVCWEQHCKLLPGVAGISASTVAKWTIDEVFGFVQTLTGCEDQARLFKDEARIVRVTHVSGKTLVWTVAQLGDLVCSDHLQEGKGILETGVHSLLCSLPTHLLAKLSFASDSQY
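L3MBTL1 (50 nM) pre-complexed 30 min with biotinylated H3(1-15)K9me1 peptide (75 nM), then compounds added for 30 min at room temperature; AlphaScreen streptavidin donor/nickel chelate acceptor beads (10 ug/mL final) read after 30 min dark incubation.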
JMJD2A Tudor: inhibitors of human JMJD2A Tudor domain. O75164. 390,000 compounds, 4.4% hits. AID 504339. AlphaScreen JMJD2A-Tudor / H3K4me3 peptide binding. Potency, µM (doses to about 114 µM), inactives show at the top dose activity change, negative = inhibition, usual class: inhibitors; also: % is scaled to controls: 0 for no effect and ±100 for the full control effect; nearly all actives have a fitted effect of over 50% in size
G9a inh: inhibitors of human histone lysine methyltransferase G9a. Q96KQ7. G9a H3K9 monomethylation, AlphaScreen, 2 h. Potency, µM (highest dose often 102 µM), for inactives: at the top dose activity, negative = inhibition, most hits filed as inhibitors. 350,000 compounds, 8.8% hits; also: % is scaled to controls: 0 for no effect and ±100 for the full control effect; nearly all actives have a fitted effect of over 75% in size
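AlphaScreen detection with an anti-monomethyl H3K9 antibody quantified product after a 2 h room-temperature reaction containing 500 nM biotinylated H3K9 peptide, 20 µM SAM and 20 nM enzyme, which had been preincubated 15 min with compound.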
Sfp PPTase inh: blocks B. subtilis Sfp PPTase activity; Potency, µM, inactives show largest response in the series, negative = inhibition, actives largely listed as inhibitors; Q9F4F7; 310,000 compounds, 3.5% hits; Biochemical Sfp PPTase activity, qHTS;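 also: the enzyme is Sfp with the accession as filed and its product quenches rhodamine fluorescence; 0% = enzyme reaction without inhibitor and -100% = no enzyme wells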
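Step 1, compound plus 15 nM Sfp-PPTase, 15 min, room temperature. Step 2, add rhodamine-CoA (5 uM) and BHQ-2-YbbR (12.5 uM). Step 3, read 525/598 nm fluorescence at 0 and 30 min.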
BAZ2B inh: blocks human BAZ2B; Q9UIF8; AlphaScreen BAZ2B-H3K14Ac peptide displacement; Potency, µM (highest dose often 114 µM), for the others: at the top dose activity change, negative = inhibition, hits mostly inhibitors; 360,000 compounds, 4.4% hits; AID 504333; also: % is scaled to controls: 0 for no effect and ±100 for the full control effect; nearly all actives have a fitted effect of over 60% in size
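AlphaScreen luminescence quantifies BAZ2B engagement of H3K14Ac peptide; the protein and biotinylated peptide are both at 50 nM final, buffer PBS pH 7.4 with 0.01% Tween-20, all steps at room temperature.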
The depositor's hits bear a star; [ ] = remark or other dose. Most compounds without a hit are left out; they make up all but 12% or so of the library. Calls follow the shape of the dose curve; as a rule, active = well fitted curve in the direction sought with a large enough effect; inconclusive = small, poorly fitted or top-dose-only effect, or another doubt; inactive = no such curve, though single readings can be large; an effect the other way counts as inactive or inconclusive. Potency is read from the fitted curve at half-maximal effect.

Results for NC(=O)CC(NC(=O)c1ccc(Br)cc1)c1ccc(N2CCN(c3ccccc3)CC2)c([N+](=O)[O-])c1 (configuration not stated) ?
HP1b chromo inh: 22%; L3MBTL1 block: -3%; JMJD2A Tudor: -29%; G9a inh: -18%; Sfp PPTase inh: -12%; BAZ2B inh: inconclusive

Results for CCOC(=O)N1CCC(NC(=O)c2cnn3c2NC(c2ccco2)CC3C(F)(F)F)CC1 (configuration not stated) ?
HP1b chromo inh: 7%; JMJD2A Tudor: -29%; G9a inh: inconclusive; Sfp PPTase inh: 56µM*; BAZ2B inh: -22%

Results for CCc1ccccc1NC1=NCC(=O)N1Cc1ccc(OC)cc1 ?
HP1b chromo inh: 50%; L3MBTL1 block: -8%; JMJD2A Tudor: -13%; G9a inh: 45µM*; Sfp PPTase inh: 10%; BAZ2B inh: inconclusive

How did O=S(=O)(NCCNS(=O)(=O)c1cccs1)c1cccs1 do in these assays?
HP1b chromo inh: 44%; L3MBTL1 block: 9%; JMJD2A Tudor: -9%; G9a inh: 65%[59 µM]; Sfp PPTase inh: 20%; BAZ2B inh: -28%

What do the screens show for `Cc1cccc(-n2c3nc(=O)[nH]c(=O)c-3cc3c(Cl)cccc32)c1C`?
HP1b chromo inh: 39%; JMJD2A Tudor: -11%; G9a inh: -41%[59 µM]; BAZ2B inh: 2%

What do the screens show for `O=C(NNS(=O)(=O)c1ccc(F)cc1)c1cc(Cl)ccc1O`?
HP1b chromo inh: 59%; L3MBTL1 block: -10%; JMJD2A Tudor: 2%; G9a inh: 6%[59 µM]; Sfp PPTase inh: 14%; BAZ2B inh: -7%

How did CCOc1ccc(-c2oc3cc(Cl)ccc3c(=O)c2O)cc1OC do in these assays?
HP1b chromo inh: 36%; JMJD2A Tudor: -31%; G9a inh: 38%[59 µM]; BAZ2B inh: 4%

How did COc1ccc(N2CCN(c3oc(/C=C/c4ccccc4OC)nc3C#N)CC2)cc1 do in these assays?
HP1b chromo inh: inconclusive; JMJD2A Tudor: inconclusive; G9a inh: inconclusive; BAZ2B inh: 3.2µM*

Results for Cc1ccc(C)c(N2CCN(c3ncccc3[N+](=O)[O-])CC2)c1 ?
HP1b chromo inh: -21%; JMJD2A Tudor: 40µM*; G9a inh: -10%[2.33 µM]; Sfp PPTase inh: -3%; BAZ2B inh: 32µM*

What do the screens show for `Nc1ccccc1SCC(=O)Nc1nccs1`?
HP1b chromo inh: 34%; L3MBTL1 block: 2%; JMJD2A Tudor: 4%[57.1 µM]; G9a inh: inconclusive; Sfp PPTase inh: 10%; BAZ2B inh: -2%

Results for Cc1ccc(C(=O)NCC(=O)OC(C)C(=O)Nc2ccc(N(C)C)cc2)s1 (configuration not stated) ?
HP1b chromo inh: 16%; JMJD2A Tudor: -34%; G9a inh: 40µM*; Sfp PPTase inh: -3%; BAZ2B inh: -38%

Results for COc1ccc(-c2nnc(C3CCN(S(=O)(=O)c4cccc(Cl)c4)CC3)o2)cc1 ?
HP1b chromo inh: 25%; JMJD2A Tudor: inconclusive; G9a inh: 11µM*; BAZ2B inh: -8%

How did CCCCCCC/C=C/C1=CC2(C)CC1(C)C(CCCCCCC)CC2=O (configuration not stated) do in these assays?
Sfp PPTase inh: -7%

What do the screens show for `COC(=O)CCC(=O)OC1(C)C(=O)C=C2C=C(C3CC3)N(c3ccc(OC)cc3)C=C2C1=O` (configuration not stated)?
Sfp PPTase inh: 17%

What do the screens show for `CS(=O)(=O)N1CCc2ccc(NC(=O)C3CCCO3)cc2C1` (configuration not stated)?
HP1b chromo inh: 52%; JMJD2A Tudor: -12%; G9a inh: 79µM*; Sfp PPTase inh: 5%; BAZ2B inh: -10%

Results for Cc1ccc(CNC(=O)c2c[nH]n3c(=O)c(Cc4ccc(Cl)cc4)c(C)nc23)cc1 ?
HP1b chromo inh: 34%; JMJD2A Tudor: -33%; G9a inh: 25%[59 µM]; BAZ2B inh: -15%

How did CCc1nnc2c(Nc3cccc(F)c3)nc3ccc(C(=O)c4ccccc4)cc3n12 do in these assays?
HP1b chromo inh: 8%; JMJD2A Tudor: -19%; G9a inh: 5%[59 µM]; BAZ2B inh: -3%

Results for CCOc1c(Cl)cc(CNCc2ccncc2)cc1OC ?
HP1b chromo inh: 33%; L3MBTL1 block: 2%; JMJD2A Tudor: -8%; G9a inh: 56µM*; Sfp PPTase inh: 21%; BAZ2B inh: -32%

Results for Cc1ccc(-n2nc3c(c2NC(=O)C(C)(C)C)CSC3)c(C)c1 ?
HP1b chromo inh: inconclusive; L3MBTL1 block: -4%; JMJD2A Tudor: -12%; G9a inh: 40µM*; Sfp PPTase inh: 71µM*; BAZ2B inh: -6%

How did NS(=O)(=O)c1ccc(CCNC(=O)CSc2nc3ccsc3c(=O)n2C2CC2)cc1 do in these assays?
HP1b chromo inh: 43%; L3MBTL1 block: 0%; JMJD2A Tudor: 1%; G9a inh: 71µM*; Sfp PPTase inh: -11%; BAZ2B inh: 15%

How did CCOC(=O)C(CC)N1CCN(Cc2ccc(F)cc2)C(=O)C1=O (configuration not stated) do in these assays?
HP1b chromo inh: 37%; JMJD2A Tudor: 4%; G9a inh: 9%[12.7 µM]; BAZ2B inh: -1%

What do the screens show for `c1ccc(-c2csc(Nc3cccnc3)n2)cc1`?
HP1b chromo inh: 15%; L3MBTL1 block: -20%; JMJD2A Tudor: -1%; G9a inh: -27%; Sfp PPTase inh: 32µM*; BAZ2B inh: -27%

What do the screens show for `O=[N+]([O-])c1ccccc1NC1CCN(Cc2ccccc2)CC1`?
HP1b chromo inh: inconclusive; JMJD2A Tudor: inconclusive; Sfp PPTase inh: 19%; BAZ2B inh: 40µM*

How did CN1Cc2c(N3CCOCC3)nc3sc(C#N)c(N)c3c2CC1(C)C do in these assays?
HP1b chromo inh: 25%; L3MBTL1 block: -2%; JMJD2A Tudor: -19%; Sfp PPTase inh: -8%; BAZ2B inh: -8%

How did Nc1sc2c(c1C(=O)NC1CCS(=O)(=O)C1)CCC2 (configuration not stated) do in these assays?
HP1b chromo inh: 7%; L3MBTL1 block: -5%; JMJD2A Tudor: 7%[11.4 µM]; G9a inh: 7.1µM*; Sfp PPTase inh: 18µM*; BAZ2B inh: -36%

Results for Cc1c(C)n(Cc2ccc(F)cc2)c2ccc(C(=O)N3CCN(c4ccc(Cl)cc4)CC3)cc12 ?
HP1b chromo inh: 15%; JMJD2A Tudor: inconclusive; G9a inh: -30%[59 µM]; BAZ2B inh: -30%
